Common to all, as to details: concentration: 1 μM, replicates: in singlicate; n = 1
The test system of test [1] is T1, ASK2.
T1 construct: gene MAP3K6

The test system of test [2] is AURKA.
Test [3] deals with AURKB.
Test [4] has as its system AURKC.
The test system of test [5] is AXL.
Test [6] deals with T2, BIKE.
T2 construct: gene BMP2K

In test [7] the test system is BLK.
Test [8] concerns BMPR1A.
The test system of test [9] is BMPR1B.
Test [10] concerns BMPR2.

The source of these data is PMC5540273 (PLoS ONE, 2017).

SMILES strings stand for the structures.
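Also: KINOMEscan kinase panel screen.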

Consider `CC(C)NCC(Cc1ccccc1)NC(=O)c1cc(Br)c(-c2ccnc3[nH]ccc23)s1.Cl.Cl` (stereo not shown) [GSK1383281], for which the “%Inh” value in [1] is 11%; in [2], 95.1%; in [3], 93.8%; in [4] it was 91.7%; in test [5], 74%; in test [6], 79%. The “%Inh” value in test [7] is reported as 0%; in [8] it was 0%; in test [9], 0%; in test [10] it was 8%.

Regarding `CS(=O)(=O)c1cccc(CNc2nc(Nc3ccc4c(c3)CCC(=O)N4)ncc2C(F)(F)F)c1`, the “%Inh” value is 0% in [1]; 97.8% in test [2]; 96.7% in test [3]; 71% in test [4]; 23% in test [5]; 82% in [6]. Besides, the “%Inh” value was 0% in test [7], 0% in test [8], 0% in test [9] and 39% in test [10].

On to `CN(C)CCNS(=O)(=O)c1ccc(-c2ccnc3[nH]ccc23)cc1` [GSK977620], for which the “%Inh” value in [1] was found to be 23%; in [2] it was 2%; in [3] it was 57%; in test [4] it was 85%; in test [5], 93.1%; in test [6], 82%. The “%Inh” value in test [7] is listed as 6%; in test [8], 0%; in test [9], 0%; in test [10], 0%.

For the molecule `CN(c1ccc(NC(=O)N2CCN(CCCN3CCOCC3)CC2)cc1)c1ccnc(Nc2ccc(CS(C)(=O)=O)cc2)n1.Cl` [GW830899], the “%Inh” value in [1] was found to be 0%; in [2] it was 84%; in test [3], 76%; in test [4] it was 75%; in [5], 2%; in test [6] it was 86%. For the same molecule, the “%Inh” value in [7] came to 0%; in test [8], 6%; in [9], 7%; in test [10] it was 0%.

Consider `COc1ccc(C)c(Nc2ccnc(Nc3ccc(-c4cnc[nH]4)cc3)n2)c1.Cl` [GW784041], for which the “%Inh” value in test [1] is listed as 0%; in test [2] it was 20%; in [3] it was 8%; in [4], 56%; in test [5], 0%; in test [6] it was 37%. For the same molecule, the “%Inh” value in test [7] was determined as 59%; in test [8] it was 70%; in test [9], 99.9%; in test [10] it was 0%.

As for `NCCC(NC(=O)c1cc(Br)c(-c2ccnc3[nH]ccc23)s1)c1ccccc1.O=C(O)C(F)(F)F.O=C(O)C(F)(F)F` (stereo not shown) [GSK1307810], the “%Inh” value in [1] was found to be 11%; in test [2], 87%; in test [3], 13%; in test [4], 99.7%; in [5], 76%; in test [6], 100%. Further, the “%Inh” value in [7] worked out at 0%; in [8], 0%; in test [9] it was 0%; in test [10], 52%.

With `COc1ccc(C2=C(Nc3cccc(O)c3)C(=O)NC2=O)cc1` [SB-390766], the “%Inh” value was found to be 7% in test [1]; 13% in test [2]; 33% in test [3]; 0% in [4]; 35% in [5]; 0% in test [6]. The “%Inh” value in test [7] turned out to be 0%; in test [8] it was 0%; in [9] it was 0%; in [10], 24%.

`CN(C)c1ncnc2nc[nH]c12` [SKF-31736]: the “%Inh” value in test [1] turned out to be 0%; in [2] it was 12%; in [3], 54%; in test [4], 0%; in test [5], 0%; in test [6], 0%. Further, the “%Inh” value was found to be 0% in test [7], 0% in test [8], 7% in [9] and 46% in test [10].

Consider `Nc1cccc(-c2ccc3c(N)n[nH]c3c2)c1` [GSK2193613], for which the “%Inh” value was 0% in test [1]; 10% in test [2]; 0% in [3]; 46% in test [4]; 0% in test [5]; 82% in [6]. The “%Inh” value amounted to 87% in test [7], 0% in [8], 89% in test [9] and 3% in test [10].

As for `CC(C)c1nc(-c2ccc(F)c(NS(=O)(=O)c3c(F)cccc3F)c2)c(-c2ccnc(Nc3ccc(N4CCOCC4)nc3)n2)s1` [GSK1804250], the “%Inh” value was determined as 25% in test [1]; 11% in [2]; 29% in test [3]; 88% in [4]; 82% in [5]; 44% in [6]. The “%Inh” value is 99.5% in [7], 40% in [8], 99.7% in test [9] and 1% in [10].

For `Fc1cc(Cl)ccc1Nc1ccnc2cc(-c3ccc(CN4CCSCC4)o3)ccc12` [GW560106], the “%Inh” value in test [1] is reported as 0%; in test [2], 100%; in test [3], 0%; in test [4], 18%; in test [5], 33%; in test [6] it was 4%. In addition, the “%Inh” value was 97.7% in test [7], 14% in [8], 45% in test [9] and 5% in test [10].

Consider `CC(C)c1nc(-c2cccc(NS(=O)(=O)c3c(F)cccc3F)c2)c(-c2ccnc(Nc3ccc(N4CCOCC4)nc3)n2)s1.Cl` [GSK1723980], for which the “%Inh” value in test [1] is 20%; in test [2], 41%; in [3], 42%; in test [4] it was 50%; in test [5], 74%; in [6], 19%. Moreover, the “%Inh” value in test [7] is reported as 99.8%; in [8], 67%; in test [9], 99.7%; in test [10], 0%.

With `CC(C)(C)c1ccc(C(=O)Nc2cn3cc(-n4ccnc4)ccc3n2)cc1`, the “%Inh” value in test [1] turned out to be 6%; in test [2] it was 0%; in [3], 24%; in [4], 0%; in [5] it was 0%; in test [6] it was 0%. The “%Inh” value in test [7] is given as 0%; in [8] it was 3%; in test [9], 0%; in test [10], 8%.

Consider `CN(c1ccc2c(c1)nc(NCc1ccccc1)n2C)c1ccnc(Nc2ccc(CS(C)(=O)=O)cc2)n1.Cl` [GW811603], for which the “%Inh” value in test [1] is on record as 0%; in test [2] it was 87%; in [3], 79%; in test [4] it was 63%; in test [5] it was 85%; in test [6], 24%. Moreover, the “%Inh” value in [7] stood at 39%; in test [8] it was 0%; in test [9] it was 4%; in test [10], 22%.

For `CNc1nccc(-c2ccc3c(N)n[nH]c3c2)n1` [GSK2206003], the “%Inh” value in [1] was determined as 0%; in test [2] it was 8%; in test [3], 0%; in test [4] it was 46%; in [5] it was 0%; in test [6], 94.1%. Besides, the “%Inh” value in test [7] was 54%; in test [8] it was 7%; in [9], 71%; in [10], 6%.

For `Cn1cc(-c2ccc3c(c2)CCN3C(=O)Cc2cc(F)cc(F)c2F)c2c(N)ncnc21` [GSK2634140], the “%Inh” value is 0% in test [1]; 18% in test [2]; 92.6% in test [3]; 59% in [4]; 89% in [5]; 33% in test [6]. In addition, the “%Inh” value came out at 72% in test [7], 0% in test [8], 5% in test [9] and 0% in test [10].
